Source: PubChem BioAssay (several laboratories)
ugtP null kill – growth inhibition of S. aureus ugtP deletion strain; S. aureus RN4220 ugtP deletion, OD600 growth, 16 h; growth inhibition, % (concentration not given with the values); 330,000 tested, 0.54% active; AID 1259309; in the data active = growth inhibition above about 68%
Mtb bLac sens – beta-lactam sensitization of Mtb H37Rv. M. tuberculosis H37Rv growth with meropenem, percent inhibition. inhibition, % at 25 µM. 330,000 tested, 0.27% active; call rule not given here;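 note: growth measured after seven days incubation then overnight dye step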
RN4220 kill – kills Staphylococcus aureus RN4220. S. aureus RN4220 growth, OD600, 16 h. inhibition, % (concentration not given with the values). 330,000 tested, 0.33% active. AID 1259311; in the data active = inhibition above about 85%
PriA SSB inh – blocks PriA binding to SSB C-terminal tail; AlphaScreen SSBct-PriA binding, biotinylated peptide; inhibition, % at 33 µM; 430,000 tested, 0.6% active; AID 1272365; in the data active = inhibition mostly above about 37%, no sharp cut-off; inactive = mostly below about 20%
Mtb hypoxia inh – inhibitors of hypoxia-regulated fluorescent reporter in Mycobacterium tuberculosis; M. tuberculosis hypoxia-regulated fluorescent reporter, fluorescence; 300,000 tested, 0.1% active; fluorescence inhibition, % (no concentration beside the values); AID 1159583; in the data active = fluorescence inhibition mostly above about 23%, no sharp cut-off; inactive = mostly below about 17%
Of the large screens only hits and unclear results are named; the others gave an inactive call. Only some compounds are listed: those with a hit (about 1% of all), similar ones and a draw of the others.

CC(=O)Nc1ccc(S(=O)(=O)NCc2ccc(C(=O)c3ccsc3)s2)c(C)c1	none (no result: ugtP null kill, Mtb bLac sens, RN4220 kill, Mtb hypoxia inh)
CCOC(=O)CC(C)=NNc1ccc([N+](=O)[O-])cc1[N+](=O)[O-]	PriA SSB inh 47.4 (no result: Mtb bLac sens)
COc1cc(NC(=O)NCC(c2ccc3c(c2)CCN3C)N2CCOCC2)cc(OC)c1 (stereo not given)	none (no result: ugtP null kill, Mtb bLac sens, RN4220 kill, Mtb hypoxia inh)
C=CCNC(=O)C1CC1(c1cccc(C)c1)c1cccc(C)c1 (stereo not given)	none
COc1ccc([C@@]2(C)NN=C3Oc4ccccc4N32)cc1	none (no result: ugtP null kill, Mtb bLac sens, RN4220 kill, Mtb hypoxia inh)
CCOC(=O)C1=C(C)N=C2c3ccccc3C(=O)C2C1c1ccc(Cl)cc1 (stereo not given)	RN4220 kill 88.1
C[C@H](Oc1ccccc1)C(=O)Nc1c(C(=O)Nc2ccc3c(c2)OCCO3)oc2ccccc12	none (no result: ugtP null kill, Mtb bLac sens, RN4220 kill, Mtb hypoxia inh)
Cc1ccc(OCCOC[C@@H](O)CN2CCN(CCN3C(=O)c4cccc5cccc(c45)C3=O)CC2)cc1C	PriA SSB inh 36.0 (no result: ugtP null kill, Mtb bLac sens, RN4220 kill, Mtb hypoxia inh)
Cc1ccc(S(=O)(=O)c2nc(S(C)(=O)=O)sc2NCc2ccc(Cl)cc2)cc1	none (no result: ugtP null kill, Mtb bLac sens, RN4220 kill, Mtb hypoxia inh)
O=c1c2ccccc2nc(/C=C/c2ccc(O)cc2)n1-c1ccccc1O	ugtP null kill 90.8, RN4220 kill 95.3
CC(=O)C(=NNc1ccc(Cl)cc1Cl)Sc1cccc2cccnc12	ugtP null kill 85.0, PriA SSB inh 72.7 (no result: Mtb bLac sens)
CN1C(=O)C2(C(C#N)=C(N)Oc3n[nH]c(-c4ccc(Cl)cc4)c32)c2ccccc21 (stereo not given)	RN4220 kill 97.6 (no result: Mtb hypoxia inh)
O=C1NC(=S)NC1=Cc1ccc(Cl)cc1Cl	none (no result: Mtb bLac sens)
Cc1ccc(-c2ccc(S(=O)(=O)Nc3cccc(C(=O)O)c3)cc2)cc1	none (no result: ugtP null kill, Mtb bLac sens, RN4220 kill, Mtb hypoxia inh)
COc1ccc(C2(C)NN=C3Sc4ccccc4N32)cc1 (stereo not given)	PriA SSB inh 41.0 (no result: ugtP null kill, Mtb bLac sens, RN4220 kill, Mtb hypoxia inh)
O=c1c2ccccc2nc(/C=C/c2ccccc2)n1-c1ccccc1O	ugtP null kill 97.5, RN4220 kill 96.1
Cc1ccccc1OCC(O)CN1CCN(CCN2C(=O)c3cccc4cccc(c34)C2=O)CC1 (stereo not given)	none
Cc1[nH]nc2c1C1(C(=O)N(Cc3ccc(Cl)cc3)c3ccccc31)C(C#N)=C(N)O2 (stereo not given)	none
COC(=O)C(O)(NC(=O)c1ccncc1)C(F)(F)F (stereo not given)	RN4220 kill 84.3
Nc1cc(Cl)ccc1Oc1ccc2ccccc2c1	ugtP null kill 94.9 (no result: Mtb bLac sens)
COc1ccccc1C1CCN(C(=O)C2CCCCC2)CC1	PriA SSB inh 41.1
COc1c(N2CCN(C(=S)NCc3ccccc3)C(C)C2)c(F)cc2c(=O)c(C(=O)O)cn(C3CC3)c12 (stereo not given)	ugtP null kill 100.5, RN4220 kill 100.3 (not shown: Mtb hypoxia inh)
Cc1cccc(C2(c3cccc(C)c3)CC2C(=O)Nc2ccc([N+](=O)[O-])cc2O)c1 (stereo not given)	ugtP null kill 99.7, RN4220 kill 100.1
Oc1cccc2c(NC(=S)Nc3ccc(SC(F)F)cc3)cccc12	PriA SSB inh 47.8
Cc1c(C=NNc2nc3ccccc3[nH]2)c2ccccc2n1C	ugtP null kill 98.6, RN4220 kill 98.7 (no result: Mtb bLac sens, PriA SSB inh)
Fc1ccc(N=C2NN=C(c3cc(F)ccc3F)CS2)cc1	PriA SSB inh 50.0
COc1ccccc1NC(=O)CN1CCN(CC(=O)Nc2ccc(Cl)c(C(F)(F)F)c2)CC1	none (no result: Mtb bLac sens, Mtb hypoxia inh)
CC(=O)C(=NNc1ccccc1)Sc1cccc2cccnc12	none (no result: Mtb bLac sens)
O=[N+]([O-])c1ccccc1S(=O)(=O)N1CCc2ccccc21	PriA SSB inh 39.0 (no result: ugtP null kill, Mtb bLac sens, RN4220 kill, Mtb hypoxia inh)
Cc1cc(N2C(=O)C(O)=C(C(=O)c3ccco3)C2c2cccnc2)no1 (stereo not given)	none (no result: PriA SSB inh)
Cc1onc(-c2c(Cl)cccc2Cl)c1C(=O)NC1C(=O)N2C1SC(C)(C)C2C(=O)O (stereo not given)	ugtP null kill 100.5, RN4220 kill 100.8
CN1CCN(C(=S)c2cn(Cc3cccc(F)c3)c3ccccc23)CC1	none
CCc1cccc2c(C(=O)COC(=O)c3ccc([N+](=O)[O-])s3)c[nH]c12	ugtP null kill 100.6, RN4220 kill 100.3
O=C1NC(=O)C(=Cc2ccc(Cl)cc2Cl)S1	ugtP null kill 92.9, RN4220 kill 90.8 (no result: Mtb bLac sens, PriA SSB inh)
O=C(CSc1nccc(-c2cccs2)n1)Nc1ccc(F)c(Cl)c1	ugtP null kill 89.0
COC(=O)C1=C(C)N(c2ccc(C)c(C)c2)/C(=C/c2ccc(O)cc2)C1=O	ugtP null kill 91.3, RN4220 kill 92.8
CCn1nc(C(=O)Nc2cccc(S(=O)(=O)N3CCCC3)c2)c2ccccc2c1=O	Mtb hypoxia inh 23.2
O=C(c1cccc(C(F)(F)F)c1)N1CCC2(CC1)NC(=O)N(Cc1ccccc1)C2=O	none (no result: ugtP null kill, Mtb bLac sens, RN4220 kill, Mtb hypoxia inh)
CC(=O)Nc1cccc(NC(=O)CSc2nc(CC(=O)Nc3ccccc3C(N)=O)cs2)c1	none (no result: ugtP null kill, Mtb bLac sens, RN4220 kill, Mtb hypoxia inh)
COc1ccc2nc(C)cc(NN=Cc3ccc(F)cc3)c2c1	Mtb hypoxia inh 77.5 (no result: Mtb bLac sens)
O=C(c1ccc([N+](=O)[O-])o1)N1CCN(Cc2nc(-c3ccc(F)cc3)cs2)CC1	PriA SSB inh 11.0 (no result: ugtP null kill, Mtb bLac sens, RN4220 kill, Mtb hypoxia inh)
O=C(NNC(=O)c1cc2cc(Cl)ccc2oc1=O)c1ccncc1	none (no result: ugtP null kill, Mtb bLac sens, RN4220 kill, Mtb hypoxia inh)
CC(=O)CC1(O)C(=O)N(Cc2ccccc2)c2ccccc21 (stereo not given)	none
